Shown are actives, neighbours in structure and some others; about 4.7% of the full set was active somewhere.
eIF4H FP inh: human eIF4H binding inhibitors, primary screen, translation initiation inhibitor project, biochemical, uHTS, fluorescence polarization; eIF4H fluorescence polarization binding assay; inhibition, % at 35 µM; 290,000 compounds, 0.94% hits; AID 2012, 2009;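 also: calls also rest on retests at 20 µM and on dose response follow-up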
Efflux pump inh: inhibitors of Candida efflux pumps in yeast, primary screen, S. cerevisiae, Nile Red, multiplex; S. cerevisiae Candida pump triplex; inhibition, % at 10 µM; 330,000 compounds, 0.44% hits; AID 485275, 2010;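 active = plate passing quality check with inhibition over a set limit, or well fluorescence over plate mean plus 4 SD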;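 also: Nile Red retained in pooled yeast measured as flow cytometry median fluorescence; higher means more Nile Red kept so more efflux inhibition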
UBC9 SUMO inh: inhibitors of in vitro SUMOylation cascade, primary screen, biochemical, HTRF, uHTS; HTRF SUMOylation assay, SAE1/SAE2 + UBC9; inhibition, % at 35 µM; 290,000 compounds, 0.36% hits; AID 2006, 2009; in the data active = inhibition above about 50%, passing the limit was not always enough
Target sequence (P63279 whole entry, looked up): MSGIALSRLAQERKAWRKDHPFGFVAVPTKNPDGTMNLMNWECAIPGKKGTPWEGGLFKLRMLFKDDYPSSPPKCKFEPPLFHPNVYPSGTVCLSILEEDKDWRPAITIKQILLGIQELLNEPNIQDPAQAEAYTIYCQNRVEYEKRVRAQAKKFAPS
MLLE-PAM2 inh: inhibitors of PABP1 MLLE–PAM2 peptide binding, primary screen, biochemical, fluorescence polarization, FITC-PAM2, GST-MLLE; Polyadenylate-binding protein 1 (Homo sapiens), P11940; inhibition, % at 20 µM; 360,000 compounds, 0.36% hits; AID 588489, 2011; in the data active = inhibition above about 35%, passing the limit was not always enough
ALR H2O2 inh: inhibitors of human ALR sulfhydryl oxidase, primary screen, biochemical, H2O2 detection, HRP-luminol luminescence, single point | FAD-linked sulfhydryl oxidase ALR (Homo sapiens), P55789 | purified ALR, DTT oxidation | inhibition, % (no concentration beside the values) | 290,000 compounds, 3.8% hits | AID 485317, 2010;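 active = mean replicate inhibition above about 79%, with every replicate also reaching it, limit read from the data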
Target sequence (P55789 whole entry, looked up): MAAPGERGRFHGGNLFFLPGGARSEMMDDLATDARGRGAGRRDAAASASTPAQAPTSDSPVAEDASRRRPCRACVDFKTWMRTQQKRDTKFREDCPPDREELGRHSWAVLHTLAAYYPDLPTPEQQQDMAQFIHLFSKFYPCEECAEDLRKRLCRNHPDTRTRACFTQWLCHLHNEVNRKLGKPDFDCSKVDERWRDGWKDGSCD
PABP polyA inh: PABP poly(A) RNA binding inhibitors, primary screen, biochemical, fluorescence polarization, uHTS; 290,000 compounds, 1% hits; AID 2014, 2009; Polyadenylate-binding protein 1 (Homo sapiens), P11940; inhibition, % at 35 µM;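 also: calls also rest on retests at 20 µM and on dose response follow-up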
Large screens that a line does not name were inactive. Unless noted, no rule for the calls is given here.

COc1ccc(OC)c(-c2cc(C(=O)Nc3c(C)n(C)n(-c4ccccc4)c3=O)no2)c1	none
COc1cc(/C=N/NC(=O)CCn2c3ccccc3c3ccccc32)ccc1O	none
Cc1cccc(-n2c(-c3csc(C)c3)n[nH]c2=S)c1	none
COC(=O)c1c(NC(=O)COC(=O)CNC(=O)c2cccc(OC(F)F)c2)sc(C)c1C	none (no result: eIF4H FP inh, Efflux pump inh, UBC9 SUMO inh, ALR H2O2 inh, PABP polyA inh)
CC(C)(C)c1nc(SCC(=O)Nc2ccc3c(c2)OCCO3)c2ccccc2n1	none
Cc1ccc(N(CCC#N)C(=O)COC(=O)c2ccccn2)cc1	none
CN1[C@@H]2CCC[C@H]1CC(NC(=O)c1nn(C)c3ccccc13)C2 (stereo not given in full)	none (no result: eIF4H FP inh, UBC9 SUMO inh, PABP polyA inh)
CC(C)(C)Nc1c(C2CCNCC2)nc2c(OCc3ccccc3)cccn12	none (no result: eIF4H FP inh, Efflux pump inh, UBC9 SUMO inh, ALR H2O2 inh, PABP polyA inh)
O=C(O)c1ccc(CN2C(=O)c3cccc4c([N+](=O)[O-])ccc(c34)C2=O)cc1	eIF4H FP inh 81, MLLE-PAM2 inh 51, PABP polyA inh 63 (no result: Efflux pump inh, ALR H2O2 inh)
CCCOc1cccc(C(=O)N/N=C/c2coc3ccccc3c2=O)c1	ALR H2O2 inh 97
O=C(NNC(=S)NC1CCCCC1)c1ccccc1O	ALR H2O2 inh 97.3
Cc1nn(C)cc1S(=O)(=O)Nc1cccc(Cl)c1	none
COc1ccc(C(=O)OCC(=O)c2ccc(C3CCCCC3)cc2)cc1	none (no result: ALR H2O2 inh)
CN1CCCC(OC(=O)c2ccc(S(=O)(=O)N(C)C)cc2)C1 (stereo not given)	none
COC(=O)CCCC1=CC2=C(c3ccccc3)C(=O)C(C)(OC(=O)C3CCCC3)C(=O)C2=CN1CCN1CCOCC1 (stereo not given)	MLLE-PAM2 inh 40.4
CC(=O)c1cc(O)c2ccccc2c1O	MLLE-PAM2 inh 41
Cc1oc(-c2ccccc2Cl)nc1CS(=O)CC(=O)NCCCN1CC(C)CC(C)C1 (stereo not given)	ALR H2O2 inh 89
Cc1ccc(NC(=O)COCC(=O)Nc2ccc(C)cc2)cc1	none
CC(C)CC(NC(=O)C(COCc1ccccc1)NC(=O)OC(C)(C)C)C(=O)NN (stereo not given)	eIF4H FP inh active
O=C(NCCCn1ccnc1)c1ccc(-c2cccc(C(F)(F)F)c2)o1	none (no result: eIF4H FP inh, UBC9 SUMO inh, PABP polyA inh)
O=S(=O)(Nc1ccc(N2CCOCC2)cc1)c1cccs1	ALR H2O2 inh 98.0
O=C(C1CCC1)N1CCN(c2ccc(Cl)cc2)CC1	ALR H2O2 inh 93
CCc1ccc(-c2csc(NC(=O)C3=NN(c4ccccc4)C(=O)CC3)n2)cc1	eIF4H FP inh active
O=C(Cc1cccc(NC(=O)C2CCCN(C(=O)CCc3ccccc3)C2)c1)Nc1cccc(C(=O)N2CCCC2)c1 (stereo not given)	none (no result: eIF4H FP inh, UBC9 SUMO inh, PABP polyA inh)
COc1ccc(Cc2nnc(NC(=O)C(C)(C)C)s2)cc1	none
O=C(COC(=O)/C=C/c1ccc(F)cc1)Nc1nnc(-c2ccccc2)o1	none (no result: eIF4H FP inh, UBC9 SUMO inh, PABP polyA inh)
CC(O)(CS(=O)(=O)Cc1ccccc1)c1ccccc1 (stereo not given)	none
O=S(=O)(c1ccc(-c2csc(-c3cccnc3)n2)cc1)N1CCCCC1	none
CCOc1cc(/C=C2\SC(=S)N(NC(=O)c3cccnc3)C2=O)ccc1O	ALR H2O2 inh 99
CC(=O)Nc1nc(C)c(-c2csc(Nc3ccc(O)cc3)n2)s1	ALR H2O2 inh 99.0
C/C(=N\Nc1ccccc1)c1c(O)cc(C)oc1=O	ALR H2O2 inh 99
Oc1ccc(N2CCN(Cc3cc4c(cc3Br)OCCO4)CC2)cc1	ALR H2O2 inh 92
c1ccc(-c2ccc3ncccc3n2)cc1	none (no result: eIF4H FP inh, Efflux pump inh, UBC9 SUMO inh, ALR H2O2 inh, PABP polyA inh)
O=C(O)CCc1ccc(-c2cccs2)n1-c1ccc(C(=O)O)cc1	none
COc1ccc(N2CCN(C(=O)c3c(Cl)cnn3C)CC2)cc1	ALR H2O2 inh 98.8
Cn1ccc2ccc(C3=CC(=O)C[C@H](c4ccc(F)cc4)C3)cc21	none (no result: eIF4H FP inh, UBC9 SUMO inh, PABP polyA inh)
Cc1cc(C(=O)C(C)Cl)c(C)n1Cc1ccco1 (stereo not given)	eIF4H FP inh 101, PABP polyA inh 1.6
CN(CCCn1ccc(NC(=O)OCc2ccccc2)nc1=O)Cc1ccco1	none (no result: eIF4H FP inh, Efflux pump inh, UBC9 SUMO inh, ALR H2O2 inh, PABP polyA inh)
N#CCC(=O)Nc1ccc(C(=O)OCC(=O)Nc2ccccc2-c2ccccc2)cc1	ALR H2O2 inh 98
Cc1ccccc1S(=O)(=O)NC(=O)C1(C)CCN1C(=O)COc1ccc(Cl)cc1 (stereo not given)	none (no result: eIF4H FP inh, Efflux pump inh, UBC9 SUMO inh, ALR H2O2 inh, PABP polyA inh)
CCOC1=C2[C@@H](CN(S(=O)(=O)c3ccc(C)cc3)[C@H]2c2ccc(Cl)cc2)[C@H]2C(=O)N(c3ccccc3)C(=O)[C@H]2C1	none (no result: eIF4H FP inh, Efflux pump inh, UBC9 SUMO inh, ALR H2O2 inh, PABP polyA inh)
Cc1ccc(-c2cc(C(=O)N/N=C/c3ccc([N+](=O)[O-])o3)c3ccccc3n2)o1	eIF4H FP inh 76, PABP polyA inh 32
Cc1cc(C)c(S(=O)(=O)Nc2ccc(O)cc2)c(C)c1	ALR H2O2 inh 98.7
CCc1ccc(N2CC(C(=O)Nc3ccccc3N3CCCC3)CC2=O)cc1 (stereo not given)	none (no result: eIF4H FP inh, Efflux pump inh, UBC9 SUMO inh, ALR H2O2 inh, PABP polyA inh)
Cn1c(=O)c2c(nc(N/N=C/c3ccncc3)n2Cc2ccccc2)n(C)c1=O	ALR H2O2 inh 97
O=C(COc1ccc(-n2cnnn2)cc1)Nc1cccc(Cl)c1Cl	eIF4H FP inh 65
O=C1CC(SC(=S)C2CCCC2=O)C(=O)N1 (stereo not given)	MLLE-PAM2 inh 46 (no result: eIF4H FP inh, Efflux pump inh, UBC9 SUMO inh, ALR H2O2 inh, PABP polyA inh)
C[C@@H]1C2CC(C/C2=N\NC(=O)c2ccncc2)C1(C)C (stereo not given in full)	none
Cc1c(C)n(CCC(=O)O)c2ccccc12	none
CCOC(=O)N1CCN(C(=O)CSCc2nc(-c3ccccc3C)oc2C)CC1	ALR H2O2 inh 99
O=C(CSc1nnc(-c2ccco2)o1)c1ccccc1	ALR H2O2 inh 99
Cc1occc1C(=O)NNC(=S)NCc1ccccc1	none
Cc1ccc(C(=O)N/N=C/c2cccc(OC(=O)/C=C/c3ccco3)c2)cn1	eIF4H FP inh 86
O=c1[nH][nH]c(=O)c2nc(Nc3ccccc3)ncc12	none (no result: eIF4H FP inh, Efflux pump inh, UBC9 SUMO inh, ALR H2O2 inh, PABP polyA inh)
CC[C@@H](C)[C@@H](C(=O)N1CCN(C(=O)OC(C)(C)C)CC1)n1cc(CCCCNC(=O)OC(C)(C)C)nn1	none
O=C(Nc1ccccc1)c1ccc2nc(-c3ccco3)c(-c3ccco3)nc2c1	eIF4H FP inh 100, PABP polyA inh 71 (no result: UBC9 SUMO inh)
CCOC(=O)N1CCN(C(=O)CSCc2nc(-c3ccccc3F)oc2C)CC1	MLLE-PAM2 inh 45, ALR H2O2 inh 100
COC(=O)c1cc(CN2CCN(c3ccccc3)CC2)ccc1O	ALR H2O2 inh 98
COc1ccc(/C=C/C(=O)c2ccc(NC(=O)c3cccs3)cc2)cc1OC	none
O=S(=O)(/N=S1/CC=CCN1S(=O)(=O)c1ccccc1)c1ccccc1 (stereo not given)	ALR H2O2 inh 99.2
